# Assay results: PubChem BioAssay (NCATS)
# Inconclusive results are not listed. Active and inactive are the calls of the source. Calls come from the whole dose curve; as a rule, active = well fitted curve in the direction sought with a large enough effect; inconclusive = small, poorly fitted or top-dose-only effect, or another doubt; inactive = no such curve, though single readings can be large or run the other way.
# Test: qHTS Assay for Identifying Gametocytocidal Compounds (AID 743244);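 note: actives lower the fluorescent signal which means gametocytes are killed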
# Settings: P. falciparum 3D7 stage III-V gametocytes, alamarBlue, 72 h; max response: active compounds read low
# In short: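 Fluorescence at Ex 525/Em 598 nm, recorded 24 h after alamarBlue addition, reports residual metabolic activity of 3D7 gametocytes (stages III–V) following 72 h compound exposure at 37 °C, 5% CO2.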
# % is set by controls: 0 for no effect and ±100 for the full control effect.
row,SMILES,max response
1,COc1ccc(Cc2cnc(N)nc2N)cc1OC,1.42% (inactive)
2,NC(=O)NS(=O)(=O)c1ccc(N)cc1,3.95% (inactive)
3,C[C@@H](N)C(=O)O,-2.49% (inactive)
4,CCCCCC(C)N (stereo not drawn),7.89% (inactive)
5,O=C(O)[C@@H]1[C@H]2C[C@H]3c4[nH]c5ccccc5c4CCN3C[C@@H]2CC[C@@H]1O,-6.8% (inactive)
6,Cn1c(=O)c2c(ncn2CCO)n(C)c1=O,6.91% (inactive)
7,O=C(O)Cc1ccc(CCNS(=O)(=O)c2ccc(Cl)cc2)cc1,23.5% (inactive)
8,CCS(=O)(=O)CCn1c([N+](=O)[O-])cnc1C,9.95% (inactive)
9,C[N+](C)(C)CC[N+]1(C)Cc2c(Cl)c(Cl)c(Cl)c(Cl)c2C1,-6.87% (inactive)
10,CN1C[C@@H]2C[C@H]1CN2c1cc2c(cc1F)c(=O)c(C(=O)O)cn2C1CC1,2.79% (inactive)
11,CCN(CC)CCc1nc(-c2ccccc2)no1,1.91% (inactive)
12,CC1(C)[C@@H](OC(=O)CCC(=O)O)CC[C@]2(C)[C@H]3C(=O)C=C4[C@@H]5C[C@@](C)(C(=O)O)CC[C@]5(C)CC[C@@]4(C)[C@]3(C)CC[C@@H]12,-6.25% (inactive)
13,COC(=O)c1cccnc1,29% (inactive)
14,CC(C(=O)O)c1ccc2c(c1)Cc1cccnc1O2 (stereo not drawn),-8.08% (inactive)
15,CCCOC(=O)c1ccc(N)cc1,-6.49% (inactive)
16,CC[C@H](C)[C@H](N)C(=O)O,-11.6% (inactive)
17,CCOC(=O)c1cccnc1,2.39% (inactive)
18,CC1CCN(CCCC(=O)c2ccc(F)cc2)CC1,1.92% (inactive)
